Source: PubChem BioAssay
OPRM1-OPRD1 ag = OPRM1-OPRD1 heterodimerization agonism; activation, % at 9.3 µM; AID 504326; P35372+P41143; cells, luminescence; 340,000 compounds, 0.3% hits; in the data active = activation above about 18%;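 also: 0% = vehicle-treated cells and 100% = reference agonist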
MsrA inhibitor = inhibitors of bovine MsrA; purified bovine MsrA, absorbance read-out; inhibition, % at 15.5 µM; 360,000 compounds, 0.75% hits; AID 651718;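 also: 0% = vehicle wells with enzyme and 100% = reference inhibitor wells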
OPRM1-OPRD1 inv = mu-delta opioid heterodimer inverse agonism | AID 504357 | 340,000 compounds, 0.21% hits | inhibition, % at 9.3 µM | P35372+P41143 | cell-based MOR-DOR heterodimer luminescence; in the data active = inhibition above about 22%, passing the limit was not always enough;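 also: 0% = cells with DMSO and 100% = wells without cells with DMSO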
bovine MsrA act = activates bovine MsrA enzyme; purified bovine MsrA, absorbance read-out; activation, % at 10.6 µM; 360,000 compounds, 0.3% hits; AID 602163; in the data active = activation above about 7.5%;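 also: 0% = vehicle and 100% = reference activator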
HTR5A inv ctr = inverse agonist of human HTR5A in OPRM1-OPRD1 counter-screen | P47898 | HTR5A cell line, luminescence, inverse agonism | inhibition, % at 9.3 µM | 340,000 compounds, 0.083% hits | AID 504634; in the data active = inhibition mostly above about 23%, no sharp cut-off; inactive = mostly below about 18%;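 also: 0% = cells with DMSO and 100% = no-cell wells with DMSO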
HTR5A ag ctr = HTR5A agonism, opioid heterodimer counter-screen | P47898 | HTR5A agonist assay, luminescence, cell-based | activation, % at 9.3 µM | 340,000 compounds, 0.61% hits | AID 504692; in the data active = activation mostly above about 9.5%, no sharp cut-off; inactive = mostly below about 7.6%;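 also: 0% = cells with vehicle only and 100% = reference agonist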
MsrA inh confirm = confirmation of bovine MsrA inhibitors; shares compounds with MsrA inhibitor; purified bovine MsrA, absorbance read-out; inhibition, % at 15.5 µM; 2,300 compounds, 41% hits;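 also: coupled to thioredoxin reductase with NADPH and selenocystamine and DMSO as substrate; 0% = vehicle only and 100% = full effect of reference inhibitor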
The depositor's hits bear a star. In the library only some 1.9% were active in any assay of this set; here they are far more common. Rule as the data show it, unless noted: active = inhibition above about 4.5%; inactive = the rest.

How did C/C(=N\Nc1nnc2c3ccccc3n(C)c2n1)c1ccc(C)o1 do in these assays?
OPRM1-OPRD1 ag: -1; MsrA inhibitor: 5.6*; OPRM1-OPRD1 inv: 4; bovine MsrA act: -3; HTR5A inv ctr: -5; HTR5A ag ctr: 5; MsrA inh confirm: 2

How did COC(=O)Cc1nnn2c1[C@H](C)[C@H](c1ccccc1Br)OC[C@@H]2c1ccccc1 do in these assays?
MsrA inhibitor: 0

What do the screens show for `COc1ccc(/C=C2\SC(=O)N(CCNC(=O)C3=COCCO3)C2=O)cc1`?
OPRM1-OPRD1 ag: -4; MsrA inhibitor: 8.5*; OPRM1-OPRD1 inv: 18; bovine MsrA act: -3; HTR5A inv ctr: -3; HTR5A ag ctr: 4; MsrA inh confirm: 3

How did CCOc1cc(/C=N/NC(=O)c2ccc(CN3CCOCC3)cc2)ccc1OC do in these assays?
OPRM1-OPRD1 ag: -2; MsrA inhibitor: 5.3*; OPRM1-OPRD1 inv: 11; bovine MsrA act: -12; HTR5A inv ctr: -3; HTR5A ag ctr: 1; MsrA inh confirm: 4

Results for NC(=O)c1ncn2c(=O)n(CCCl)nnc12 ?
MsrA inhibitor: 2

Results for N#Cc1ccc2nc(-c3ccc(CN4CCC(c5nc6ccccc6[nH]5)CC4)cc3)c(-c3ccccc3)nc2c1 ?
MsrA inhibitor: 0

What do the screens show for `CCS(=O)(=O)CCSc1nc2ccccc2o1`?
OPRM1-OPRD1 ag: -1; MsrA inhibitor: 6.1*; OPRM1-OPRD1 inv: 5; bovine MsrA act: -2; HTR5A inv ctr: 12; HTR5A ag ctr: 1; MsrA inh confirm: 4

Results for CN(C)c1ccc(/C=N/NC(=O)CNC(=O)c2ccc3c(c2)OCCO3)cc1 ?
OPRM1-OPRD1 ag: 2; MsrA inhibitor: 5.1*; OPRM1-OPRD1 inv: -11; bovine MsrA act: -10; HTR5A inv ctr: -3; HTR5A ag ctr: 1; MsrA inh confirm: 5.1*

How did Fc1ccc(CN2CCN(C(c3ccccc3)c3ccccc3)CC2)cc1 do in these assays?
OPRM1-OPRD1 ag: 16; MsrA inhibitor: 1; OPRM1-OPRD1 inv: -76; bovine MsrA act: -2; HTR5A inv ctr: 4; HTR5A ag ctr: -1

How did Cc1c(/C=N/n2cnnc2)c2ccccc2n1CCOc1ccc(Cl)cc1 do in these assays?
OPRM1-OPRD1 ag: 1; MsrA inhibitor: 1; OPRM1-OPRD1 inv: -4; bovine MsrA act: -5; HTR5A inv ctr: -10; HTR5A ag ctr: 6

How did O=C(C(=O)N1CCN(S(=O)(=O)c2ccc(OC(F)(F)F)cc2)CC1)c1cccc(C(F)(F)F)c1 do in these assays?
MsrA inhibitor: 0

Results for c1ccc(-c2ccc3c(n2)CCCN3Cc2ccccn2)cc1 ?
MsrA inhibitor: 1

Results for c1ccc2c(c1)nc(N1CCOCC1)c1nnnn12 ?
OPRM1-OPRD1 ag: 2; MsrA inhibitor: 7.5*; OPRM1-OPRD1 inv: -9; bovine MsrA act: -3; HTR5A inv ctr: 7; HTR5A ag ctr: -1; MsrA inh confirm: 14*

Results for COC(=O)C1=C(C)N(Cc2ccccc2C(F)(F)F)C(=NCc2ccccc2)NC1c1cccc(C(F)(F)F)c1 (stereo not given) ?
MsrA inhibitor: -2

What do the screens show for `CC(=O)NS(=O)(=O)c1ccc(NC(=O)/C=C/c2ccco2)cc1`?
OPRM1-OPRD1 ag: 0; MsrA inhibitor: 6.0*; OPRM1-OPRD1 inv: -3; bovine MsrA act: -7; HTR5A inv ctr: -8; HTR5A ag ctr: 3; MsrA inh confirm: 7.2*

Results for COc1cc(/C=N/NC(=O)c2cc(-c3ccc4c(c3)OCO4)n[nH]2)ccc1O ?
OPRM1-OPRD1 ag: 1; MsrA inhibitor: 5.5*; OPRM1-OPRD1 inv: -9; bovine MsrA act: -11; HTR5A inv ctr: -23; HTR5A ag ctr: 0; MsrA inh confirm: 3

What do the screens show for `O=C(NN1C(=O)c2cc(Br)ccc2NC1c1ccccc1Cl)c1ccncc1` (stereo not given)?
OPRM1-OPRD1 ag: -2; MsrA inhibitor: 1; OPRM1-OPRD1 inv: 10; bovine MsrA act: 1; HTR5A inv ctr: 14; HTR5A ag ctr: -5

Results for Oc1ccc(/C=N/Nc2ccc(Cl)nn2)cc1O ?
OPRM1-OPRD1 ag: -2; MsrA inhibitor: 4.9*; OPRM1-OPRD1 inv: 9; bovine MsrA act: -10; HTR5A inv ctr: 8; HTR5A ag ctr: -2; MsrA inh confirm: 4
